# Assay results from the supplement of paper PMC10338343.
# ± gives the standard deviation.
# Key:
# [1] = test system: MILI (PIWIL2) piRISC loaded with piRNA #1 (26 nt); assay: pre-steady-state target cleavage rate (min^-1); guide: piRNA #1 5'p-UGAGGUAGUAGGUUGUAUAGUAUCCA; higher = faster piRNA-guided slicing of the target; conditions: auxiliary factor: 500 nM mouse GTSF1
# Summary of the method: (§1)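 Cleave-'n-Seq used a transcribed, DNA-blocked target RNA library at 0.1 nM and active affinity-purified piRISC with one synthetic guide at 1 nM, with or without 500 nM GTSF1 partner protein, in HEPES–potassium acetate buffer at 33 °C for 0–8 or 0–960 min. Uncleaved targets were sequenced and normalised to depth and to weakly complementary targets, and three trials were pooled with k3 capped at 0.0001 min^-1. The pre-steady-state cleavage rate was estimated by a burst-and-steady-state fit.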
# [2] = test system: EfPiwi piRISC loaded with piRNA #1 (26 nt); assay: pre-steady-state target cleavage rate (min^-1); auxiliary factor: 500 nM Ephydatia muelleri Gtsf1; guide: piRNA #1 5'p-UGAGGUAGUAGGUUGUAUAGUAUCCA; MIWI and MILI are mouse PIWI proteins and EfPiwi is from a freshwater sponge; tags in brackets are library labels; higher = faster piRNA-guided slicing of the target
# Summary of the method: as §1
Sequence,pre-steady-state target cleavage rate [1],pre-steady-state target cleavage rate [2]
GGAGACCAUUCUAUACAACCUACUACCUGA,0.0973 ± 0.016,0.00652 ± 0.0034
GGAGUGGAUACUAAACAACCUUCUACCUCA,0.00905 ± 0.0025,0.00385 ± 0.0026
GGAGAGGAUACUUUACAACCUACUUCCUCA,0.00524 ± 0.0027,0.00239 ± 0.0024
GGAGACGAUACUAUACAACCAACUACCACA,0.00835 ± 0.0032,0.00406 ± 0.003
GGAGACGAUACUAAACUACCUACUACCUCA,0.24 ± 0.018,0.00228 ± 0.0021
GGAGACCAUACUAUACAACCUACGACCUCA,0.137 ± 0.018,0.00282 ± 0.0019
GGAGACGAUAGUUUACAACCUACUACCUCA,0.129 ± 0.01,0.0165 ± 0.0088
GGAGUGGAUACUAUACAACCACUACCUCA,0.00753 ± 0.002,0.00771 ± 0.0031
GGAGACCUUACUAUACAACCUACUACGUCA,0.0741 ± 0.01,0.00584 ± 0.0027
GGAGACGAUACUUUACAACCUACUACGUCA,0.0766 ± 0.011,0.00279 ± 0.0019
GGAGAGGAUACUAUACAACCUACUAGCUCA,0.0627 ± 0.012,0.00484 ± 0.0019
GGAGUGGUUACUAUUCAACCUACUACCUCA,0.202 ± 0.012,0.00293 ± 0.0021
GGAGACCAAACUAUACAACGUACUACCUCA,0.0124 ± 0.0071,0.00528 ± 0.0034
GGAGACGAUACUAUACAACCUACUACCUGCA,0.203 ± 0.021,0.00933 ± 0.0034
GGAGAGGAUACUUUACAAGCUACUACCUCA,0.149 ± 0.014,0.00384 ± 0.0021
GGAGACGGAUACUAUACAACCUACUACCUCA,0.234 ± 0.018,0.221 ± 0.062
GGAGUGGAUAGUAUACAACCUACUACCUCA,0.0868 ± 0.0069,0.00712 ± 0.0031
GGAGAGGAUACAAUACAACCUACAACCUCA,0.115 ± 0.015,0.00231 ± 0.0018
GGAGACGAUACUAUUCAAGCUACUACCUCA,0.23 ± 0.015,0.00454 ± 0.002
GGAGUGGUUACUAUACAACCUACUACCACA,0.0961 ± 0.0098,0.00384 ± 0.0022
GGAGAGGAUACUAUACAACGUACUACCACA,0.0287 ± 0.0041,0.00287 ± 0.0018
GGAGAGGAAACUAUACAACCUUCUACCUCA,0.00762 ± 0.006,0.00297 ± 0.0027
GGAGACCAUACUAUACAACCUACUACGACA,0.16 ± 0.025,0.00532 ± 0.0028
GGAGAGGAUACAAUACAACCUACUACCUCA,0.172 ± 0.012,0.0112 ± 0.005
GGAGACCUAUCUAUACAACCUACUACCAGA,0.104 ± 0.016,0.00327 ± 0.0026

Sequence,pre-steady-state target cleavage rate [1],pre-steady-state target cleavage rate [2]
GGAGACCUAUCUAUACAACCUAUUACCUCA,0.0974 ± 0.01,0.00466 ± 0.0039
GGAGUGGAUACUAUACAACCUACUACGAGA,0.0112 ± 0.004,0.00447 ± 0.0022
GGAGUGGAUACGUAUACAACCUACUACCUCA,0.111 ± 0.0099,0.082 ± 0.03
GGAGAGGAUACUAUACAACCUACAAGCUCA,0.00476 ± 0.0031,0.00284 ± 0.0023
GGAGUGGAUACUAUACAACCAACUACCUGA,0.00303 ± 0.0022,0.00303 ± 0.0013
GGAGAGGAUACUAUACAACCUCCUACCUCA,0.0496 ± 0.0063,0.0065 ± 0.0026
GGAGACCAUACUAUACAACUACUACCUCA,0.0423 ± 0.0075,0.00486 ± 0.0035
GGAGAGGUUACUAUACAACCUACUUCCUCA,0.00348 ± 0.0029,0.0033 ± 0.002
GGAGACGAUACUAUACAUCCAACUACCUCA,0.00801 ± 0.0028,0.00562 ± 0.0029
GGAGAGGAUAGUAUACAACCUACUACGUCA,0.0614 ± 0.0098,0.0031 ± 0.0021
GGAGACGAAUCUAUACAACCUACUACCUCA,0.146 ± 0.015,0.0517 ± 0.018
GGAGACCAUUCUAUACAACCUACUUCCUCA,0.0522 ± 0.0086,0.00372 ± 0.0035
GGAGAGGAAACUAAACAACCUACUACCUCA,0.229 ± 0.03,0.00466 ± 0.0036
GGAGUGGAAACUAUACAACCUACUACGUCA,0.0633 ± 0.012,0.00326 ± 0.0026
GGAGUGGAUACUUUACAUCCUACUACCUCA,0.253 ± 0.012,0.0043 ± 0.0029
GGAGAGGAUACUAUACAACCUACUAGCACA,0.00642 ± 0.0042,0.00322 ± 0.0016
GGAGAGGAUACUAUACAACCUACUACGCUCA,0.0912 ± 0.013,0.00523 ± 0.0019
GGAGUGGAUACUAUCACAACCUACUACCUCA,0.199 ± 0.013,0.0265 ± 0.011
GGAGUGGAUACUAUACAACCUACUACCGCA,0.0694 ± 0.0095,0.00573 ± 0.002
GGAGACGAUACUAUACUACCUACUACCUCA,0.2 ± 0.013,0.00925 ± 0.0032
GGAGUGGAUACUAUACAACCUACUACCUGA,0.0915 ± 0.011,0.0069 ± 0.0028
GGAGACCUUACAAUACAUCCUACUACCUCA,0.232 ± 0.021,0.00553 ± 0.004
GGAGUGGUUACUAUACAACGUACUACCUCA,0.0218 ± 0.003,0.00485 ± 0.0014
GGAGAGGAUACAAUACAACCUUCUACCUCA,0.0148 ± 0.003,0.00307 ± 0.0023
GGAGACCUUACUAUACAACCUACUACCCCA,0.142 ± 0.021,0.00566 ± 0.0032

Sequence,pre-steady-state target cleavage rate [1],pre-steady-state target cleavage rate [2]
GGAGAGGAUACUAUACAACCCUACUACCUCA,0.0028 ± 0.0028,0.00598 ± 0.0032
GGAGACCAUUCUAUACAACCUACUACGUCA,0.0404 ± 0.0088,0.0027 ± 0.0025
GGAGACGAAACUAUACAACCUAGUACCUCA,0.0663 ± 0.021,0.0035 ± 0.0025
GGAGACGAUACUAUACAACCAACUACCUCA,0.00952 ± 0.004,0.00552 ± 0.0017
GGAGUGGAUACUAUACAACCUACUACGCUCA,0.111 ± 0.015,0.00482 ± 0.0021
GGAGACCUUACUAUACAACCUACUACCUAA,0.154 ± 0.019,0.00756 ± 0.0045
GGAGUGGAUACUAUACAACCUAUUACCUCA,0.158 ± 0.014,0.0922 ± 0.034
GGAGAGGAUACUAUACAACGUACUACCUGA,0.0116 ± 0.0027,0.00359 ± 0.0014
GGAGACGAAACUAUACAACCUUCUACCUCA,0.00739 ± 0.0047,0.00751 ± 0.0034
GGAGACGAUACAAUACAACCUACUACCUGA,0.116 ± 0.015,0.0025 ± 0.0015
GGAGUGGAUACUAUACAAACUACUACCUCA,0.195 ± 0.015,0.0127 ± 0.0051
GGAGUGCAUACUAUACAACCUACAACCUCA,0.0916 ± 0.01,0.00301 ± 0.0024
GGAGACCAUACUAUACAACCUACUACCGUCA,0.141 ± 0.023,0.00677 ± 0.0025
GGAGAGGAUACUUUACAACCUAGUACCUCA,0.0146 ± 0.0048,0.00261 ± 0.0016
GGAGACGAUACUAUACAACCUAUCUACCUCA,0.17 ± 0.017,0.00473 ± 0.0019
GGAGACGAUUCUAUACAAGCUACUACCUCA,0.239 ± 0.01,0.00369 ± 0.003
GGAGACCAACUAUACAACCUACUACCUCA,0.224 ± 0.021,0.00596 ± 0.0037
GGAGACCAUACUACACAACCUACUACCUCA,0.215 ± 0.018,0.0182 ± 0.0078
GGAGACCUAUCUAUACAACCUACUACCUA,0.0666 ± 0.0086,0.00487 ± 0.0042
GGAGUGGAUACUAUACAACCUAGUACCUCA,0.0508 ± 0.0096,0.00414 ± 0.0012
GGAGACCUAUCUCUACAACCUACUACCUCA,0.0688 ± 0.0068,0.00937 ± 0.0045
GGAGACGUACUAUACAACCUACUACCUCA,0.154 ± 0.015,0.0561 ± 0.022
GGAGACGUUACUAUACAACCUACUACGUCA,0.0772 ± 0.016,0.00396 ± 0.0018
GGAGACCUAACUAUAUAACCUACUACCUCA,0.117 ± 0.015,0.0063 ± 0.0034
GGAGACCUUGACUAUACAACCUACUACCUCA,0.163 ± 0.022,0.00922 ± 0.0051

Sequence,pre-steady-state target cleavage rate [1],pre-steady-state target cleavage rate [2]
GGAGUGCAUACUAUACAACGUACUACCUCA,0.0301 ± 0.0044,0.00739 ± 0.0027
GGAGUGGAUACAAUACAAGCUACUACCUCA,0.213 ± 0.015,0.00566 ± 0.0028
GGAGUGGAUACUAUACAAGCUACUACGUCA,0.0651 ± 0.013,0.00405 ± 0.0015
GGAGACGAUACAUAUACAACCUACUACCUCA,0.111 ± 0.013,0.00804 ± 0.0033
GGAGACGUUACUAUACAACCUACUAGCUCA,0.0954 ± 0.016,0.0029 ± 0.0017
GGAGUGGAUACUAUCCAACCUACUACCUCA,0.197 ± 0.01,0.0097 ± 0.0041
GGAGACCAUACUAUACAACCUACUAACUCA,0.0993 ± 0.021,0.00957 ± 0.0048
GGAGAGGAUACUAUAACAACCUACUACCUCA,0.161 ± 0.012,0.0661 ± 0.025
GGAGACGAUACUAUACAUCCUACUACCUGA,0.237 ± 0.031,0.00464 ± 0.0014
GGAGACGAAUACUAUACAACCUACUACCUCA,0.178 ± 0.015,0.0529 ± 0.018
GGAGACCAUACUAACAACCUACUACCUCA,0.114 ± 0.019,0.00859 ± 0.0041
GGAGACGAUACUAUUCAACCUUCUACCUCA,0.0105 ± 0.0025,0.00443 ± 0.0025
GGAGACCUAUGGAUACAACCUACUACCUCA,0.0189 ± 0.0046,0.00946 ± 0.005
GGAGAGCAUACAAUACAACCUACUACCUCA,0.206 ± 0.017,0.00861 ± 0.0046
GGAGACCAUAAUAUACAACCUACUACCUCA,0.0982 ± 0.013,0.0856 ± 0.03
GGAGUGGAUACUUUACAACGUACUACCUCA,0.0295 ± 0.0029,0.00254 ± 0.0014
GGAGACGAUUGAAUACAACCUACUACCUCA,0.00898 ± 0.0022,0.00528 ± 0.0043
GGAGAGGAUACUAUUACAACCUACUACCUCA,0.167 ± 0.012,0.0933 ± 0.04
GGAGACCAUUCAAUACAACCUACUACCUCA,0.0561 ± 0.0083,0.0119 ± 0.0054
GGAGACCUAUGUAUACAACCUACUACCUCCA,0.0928 ± 0.016,0.00535 ± 0.004
GGAGUGGAUACUAUACAAGCUACUACCACA,0.133 ± 0.012,0.0039 ± 0.0017
GGAGACGAUGACUAUACAACCUACUACCUCA,0.151 ± 0.02,0.11 ± 0.039
GGAGAGGAUACUAUACAACCGACUACCUCA,0.00439 ± 0.0027,0.00504 ± 0.002
GGAGACCAUACUAUACUACCUACUUCCUCA,0.0579 ± 0.011,0.00301 ± 0.0023
GGAGACCAUACUAUACAACCUUCUUCCUCA,0.00848 ± 0.0038,0.00613 ± 0.0044
